Test systems include DU-145 prostate; K-562 leukemia; MALME-3M melanoma; MDA-MB-231 breast; RXF 393 renal; SF-268 CNS; SF-295 CNS; SF-539 CNS; UACC-257 melanoma; M14 melanoma; HCT-15 colon; HT29 colon; SNB-75 CNS; SNB-19 CNS; U251 CNS; SK-MEL-5 melanoma; UACC-62 melanoma; LOX IMVI melanoma; SK-MEL-28 melanoma; PC-3 prostate.
Holding throughout (test): NCI-60 one-dose screen, 48 h (100 = growth as untreated, 0 = no growth, -100 = all killed)
Common to all, as to settings: 10 µM

Each structure is given as a SMILES string. The panel holds about 83,000 compounds, 20% with a hit somewhere; the sample as a whole holds those more often.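 Results are percent growth after 48 hours of single-concentration exposure. 100 means growth as in untreated cells, lower positive values show inhibition; negative values down to -100 show cell death.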 A number with no mark means an inactive call. Activity calls are given as the source filed them. Rule for the calls: active = growth percent below 10; inactive = the rest.

For the compound `COc1cc(C2C(C#N)=C(N)Oc3cc(O)ccc32)cc(OC)c1OC` (configuration not stated), the growth in the experiment on DU-145 prostate was 11.1%; with K-562 leukemia it was 9.12% (active); in the experiment with MALME-3M melanoma, 43.5%; in the experiment with MDA-MB-231 breast, 36.1%; in the experiment with RXF 393 renal, -9.12% (active); in the experiment with SF-268 CNS it was 50.4%. The growth in the experiment with SF-295 CNS is 0.55% (active); in the experiment on SF-539 CNS, 4.64% (active); in the experiment with UACC-257 melanoma it was 64.2%; in the experiment on M14 melanoma, -15.6% (active); with HCT-15 colon, 30.1%; in the experiment on HT29 colon, 2.42% (active). For the same compound, the growth with SNB-75 CNS was 33.9%; in the experiment on SNB-19 CNS it was 44.9%; in the experiment on U251 CNS, 11.1%; in the experiment with SK-MEL-5 melanoma, 23%; in the experiment on UACC-62 melanoma it was 38.4%; in the experiment with LOX IMVI melanoma it was 45.7%. Moreover, the growth with SK-MEL-28 melanoma is 58%.
On to `Cc1ccc(/C=C2/C(=O)N(C)c3ccc(S(=O)(=O)Nc4ccc(C(C)(C)C)cc4)cc32)s1`, for which the growth was 87.3% with DU-145 prostate; 79.8% in the experiment on K-562 leukemia; 57.6% in the experiment with MALME-3M melanoma; 35.2% in the experiment on MDA-MB-231 breast; 41.8% with RXF 393 renal; 67.4% in the experiment with SF-268 CNS. Also, the growth with SF-295 CNS is 88%; with SF-539 CNS, 23%; in the experiment with UACC-257 melanoma, 85.7%; with M14 melanoma, 83.1%; in the experiment with HCT-15 colon it was 83.8%; in the experiment on HT29 colon it was 75.7%. The growth is -9.41% (active) with SNB-75 CNS; 66.6% in the experiment on SNB-19 CNS; 56.6% with PC-3 prostate; 89.4% with SK-MEL-5 melanoma; 74.9% with UACC-62 melanoma; 58.1% with LOX IMVI melanoma. In addition, the growth in the experiment with SK-MEL-28 melanoma is 81.8%.
In the case of `O=C1/C(=C/c2ccc([N+](=O)[O-])s2)Oc2cc(Cl)ccc21`, the growth is 32.2% in the experiment with DU-145 prostate; -8.29% (active) in the experiment with K-562 leukemia; -49.5% (active) in the experiment on MALME-3M melanoma; -71.7% (active) with MDA-MB-231 breast; -49.6% (active) in the experiment on RXF 393 renal; -59.4% (active) in the experiment on SF-268 CNS. The growth is 52.1% with SF-295 CNS; -10.9% (active) with SF-539 CNS; 31.7% in the experiment with UACC-257 melanoma; 2.51% (active) with M14 melanoma; 0.579% (active) with HCT-15 colon; -4.42% (active) in the experiment on HT29 colon. The growth in the experiment with SNB-75 CNS was 58.8%; in the experiment on SNB-19 CNS, 2.32% (active); in the experiment with PC-3 prostate, -73% (active); in the experiment on SK-MEL-5 melanoma it was 17.6%; with UACC-62 melanoma, -37.7% (active); in the experiment on LOX IMVI melanoma, -78.4% (active). For the same compound, the growth in the experiment on SK-MEL-28 melanoma is -29.2% (active).
As to `CCc1ccc(-c2ccc(-n3nc(C)c4c(N)nc(Cc5ccccc5)nc43)cc2)cc1`, the growth with DU-145 prostate was 77%; in the experiment on K-562 leukemia, 7.44% (active); with MALME-3M melanoma, 106%; in the experiment with MDA-MB-231 breast, 38.2%; with RXF 393 renal it was 75.7%; in the experiment on SF-268 CNS, 66.1%. Further, the growth in the experiment with SF-295 CNS is 70.8%; with SF-539 CNS, 80.9%; in the experiment with UACC-257 melanoma, 71.9%; in the experiment on M14 melanoma, 30.3%; in the experiment with HCT-15 colon, 60.6%; in the experiment on HT29 colon, 78.8%. The growth in the experiment with SNB-75 CNS is 65%; with SNB-19 CNS, 66.3%; in the experiment with U251 CNS, 68%; in the experiment on SK-MEL-5 melanoma, 95.5%; in the experiment with UACC-62 melanoma it was 73.1%; with LOX IMVI melanoma, 51.1%. Besides, the growth with SK-MEL-28 melanoma was 92.4%.
Take `CCN(CC)CCOc1ccc2c(c1O)C(=O)c1ccccc1C2=O`: the growth in the experiment with DU-145 prostate is 95.4%; with K-562 leukemia, 71.6%; with MALME-3M melanoma, 109%; with MDA-MB-231 breast, 82.8%; in the experiment with RXF 393 renal, 77.7%; with SF-268 CNS it was 90.1%. Moreover, the growth with SF-295 CNS was 91.5%; with SF-539 CNS, 91.9%; in the experiment with UACC-257 melanoma, 94.7%; in the experiment on M14 melanoma, 92%; in the experiment on HCT-15 colon it was 74.4%; in the experiment on HT29 colon, 68.1%. In addition, the growth was 79.1% in the experiment on SNB-75 CNS; 82.6% in the experiment with SNB-19 CNS; 77.3% in the experiment on U251 CNS; 81.2% in the experiment with SK-MEL-5 melanoma; 90.5% with UACC-62 melanoma; 76.6% in the experiment with LOX IMVI melanoma. Further, the growth in the experiment on SK-MEL-28 melanoma is 102%.
As for `COc1ccc(-c2cc(-c3ccccc3)nc(SCCCCCCC(=O)NO)n2)cc1`, the growth with DU-145 prostate is 60%; in the experiment with K-562 leukemia, 26.7%; with MALME-3M melanoma, 20.3%; with MDA-MB-231 breast, 68.9%; in the experiment with RXF 393 renal it was 22.1%; with SF-268 CNS, 97.4%. Besides, the growth is 67.4% with SF-295 CNS; 73.2% in the experiment with SF-539 CNS; 49.5% with UACC-257 melanoma; 48.2% in the experiment with M14 melanoma; 44.3% in the experiment with HCT-15 colon; 27% with HT29 colon. In addition, the growth was 24.8% in the experiment with SNB-75 CNS; 60.6% in the experiment with SNB-19 CNS; 51.5% in the experiment on U251 CNS; 13.1% with SK-MEL-5 melanoma; 24.8% in the experiment on UACC-62 melanoma; 13.1% with LOX IMVI melanoma. In the experiment with SK-MEL-28 melanoma, the growth was 67.9%.
Turning to `Cc1ccc(S(=O)(=O)N/N=C2\CCCc3ccccc32)cc1`, the growth with DU-145 prostate was 114%; in the experiment on K-562 leukemia, 97.2%; with MALME-3M melanoma, 105%; with MDA-MB-231 breast it was 108%; with RXF 393 renal it was 103%; in the experiment on SF-268 CNS, 102%. Also, the growth in the experiment with SF-295 CNS was 104%; in the experiment with SF-539 CNS, 108%; in the experiment with UACC-257 melanoma it was 93.8%; in the experiment with M14 melanoma, 118%; with HCT-15 colon it was 109%; in the experiment on HT29 colon, 115%. The growth in the experiment with SNB-75 CNS is 92.4%; in the experiment on SNB-19 CNS, 94.6%; with PC-3 prostate, 90.3%; with SK-MEL-5 melanoma, 103%; in the experiment on UACC-62 melanoma, 92.9%; with LOX IMVI melanoma, 94.8%. For the same compound, in the experiment with SK-MEL-28 melanoma, the growth was 105%.
Turning to `CC[C@H]1OC(=O)[C@H](C)[C@@H](O[C@H]2C[C@@](C)(OC)[C@@H](O)[C@H](C)O2)[C@H](C)[C@@H](O[C@@H]2O[C@H](C)C[C@H](N(C)C)[C@H]2O)[C@](C)(OC)C/C(C)=C2/O[C@@]1(C)C=C2C`, the growth in the experiment with DU-145 prostate is 76.9%; in the experiment on K-562 leukemia, -19.6% (active); in the experiment with MALME-3M melanoma, -80% (active); in the experiment on MDA-MB-231 breast, -44.2% (active); with RXF 393 renal, 21.3%; in the experiment on SF-268 CNS, 64.1%. Moreover, the growth with SF-295 CNS was 95.5%; in the experiment on SF-539 CNS, 64.7%; with UACC-257 melanoma, 17.7%; in the experiment on M14 melanoma, -75.1% (active); with HCT-15 colon it was -33.5% (active); with HT29 colon it was -7.11% (active). The growth is 49.1% in the experiment with SNB-75 CNS; 57.4% in the experiment with SNB-19 CNS; 53.3% in the experiment with PC-3 prostate; 18.8% with SK-MEL-5 melanoma; -83.8% (active) in the experiment with UACC-62 melanoma; -85.1% (active) in the experiment on LOX IMVI melanoma. The growth in the experiment with SK-MEL-28 melanoma was -57.1% (active).

The values are drawn from PubChem BioAssay (NCI).
